Assay outcomes deposited in PubChem BioAssay by Johns Hopkins Ion Channel Center.
KCNQ2 pot: enhances the rat KCNQ2 potassium channel; O88943; CHO-K1 KCNQ2, FluxOR thallium flux fluorescence; stronger effect = higher value; B-score at 10 µM; hit rate 0.54% among 310,000; AID 2239;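 active means fluorescence ratio B-score at least 3 SD of library B-scores, with initial fluorescence B-score within 3 of them, cut at about 5.3 in these data; same plate scores as AID 2156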;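 further: B-score of peak minus minimum over baseline fluorescence ratio after K+ and Tl+ stimulus; positive B-score means potentiation of KCNQ2 with more thallium influx and brighter signal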
KCNQ2 inh: blocks the rat KCNQ2 potassium channel | CHO-K1 KCNQ2, FluxOR thallium flux, 20 min; stronger effect = lower value | AID 2156 | hit rate 1.1% among 310,000 | B-score at 10 µM | O88943;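 active means fluorescence ratio B-score at most minus 3 library SDs, with starting brightness B-score within 2 library SDs, cut at about -5.5 in these data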
Kir21 conf inh: confirmation of mouse Kir2.1 potassium channel inhibitors; AID 2032; hit rate 41% among 2,300; Kir2.1-expressing cells, FluxOR thallium flux fluorescence; stronger effect = lower value; shares compounds with KCNQ2 pot; Tl flux remaining, % of negative control (stronger effect = lower value), % at 10 µM;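 active means Primary-screen hit whose thallium flux fell at least 3 control SD below untreated wells in both duplicates, with normal baseline fluorescence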
Target sequence (P35561 whole entry, looked up): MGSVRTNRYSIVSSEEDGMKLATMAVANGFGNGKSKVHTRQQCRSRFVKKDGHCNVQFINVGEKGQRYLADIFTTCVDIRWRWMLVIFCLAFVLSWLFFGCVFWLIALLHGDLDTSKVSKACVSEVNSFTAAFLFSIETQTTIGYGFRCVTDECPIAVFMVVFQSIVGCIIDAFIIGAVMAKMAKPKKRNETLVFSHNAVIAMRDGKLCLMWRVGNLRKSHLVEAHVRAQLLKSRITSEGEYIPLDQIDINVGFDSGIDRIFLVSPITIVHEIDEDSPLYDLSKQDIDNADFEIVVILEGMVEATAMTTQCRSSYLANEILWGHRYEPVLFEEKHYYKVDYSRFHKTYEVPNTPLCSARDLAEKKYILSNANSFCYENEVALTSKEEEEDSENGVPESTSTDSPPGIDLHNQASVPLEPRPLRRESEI
HEK293 ctr: counter-screen for Kir2.1 inhibitors: effect in parental HEK293 cells; shares compounds with KCNQ2 pot; FluxOR signal as % of negative control (100 = no effect), % at 10 µM; hit rate 19% among 2,300; FluxOR thallium flux fluorescence; 0% = unstimulated blank wells;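 active means dye signal at least 3 control SD above or below untreated wells in both duplicates, raw fluorescence within 3, either direction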;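 further: percent is based on the flux ratio of peak minus minimum fluorescence over baseline F0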
CHO-K1 Tl ctr: alters thallium flux in parental CHO-K1 cells, KCNQ2 counter-screen | shares compounds with KCNQ2 pot | FluxOR thallium flux fluorescence; zero = vehicle mean+3SD, 100% = vehicle-minus-blank window | hit rate 43% among 1,200 | AID 2282 | activity increase over 3SD of controls, % at 10 µM;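 active means signal rise of at least 3 SD above the untreated control mean, in both duplicate wells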;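 further: counter screen of KCNQ2 potentiator hits so any rise reflects channel-independent effects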
KCNQ1 sel pot: tests whether KCNQ2 potentiators also act on human KCNQ1. shares compounds with KCNQ2 pot. activation over 3SD threshold, % at 10 µM. CHO KCNQ1 stable, FluxOR thallium flux fluorescence; beyond 3SD, as % of vehicle-control signal. hit rate 28% among 1,200;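 active means fluorescence ratio rise of at least 3 SD of vehicle wells above their mean, in both replicate wells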
KCNQ2 pot conf: confirmation of rat KCNQ2 potassium channel potentiators. shares compounds with KCNQ2 pot. CHO-KCNQ2 cells, FluxOR thallium flux fluorescence. potentiation, less the hit threshold, % at 10 µM. hit rate 68% among 1,200. AID 2287;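 active means fluorescence ratio rising 3 SD or more over the vehicle control mean in both replicates, plus primary screen hit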;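 further: peak minus minimum thallium fluorescence divided by baseline after K/Tl stimulus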
Kir2-1 sel: mouse Kir2.1 off-target activity of KCNQ2 potentiators; shares compounds with KCNQ2 pot; HEK293 Kir2.1, FluxOR thallium flux fluorescence; activity over 3SD threshold, % at 10 µM; hit rate 2% among 1,200;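 active means fluorescence ratio rise of at least 3 SD above the vehicle-control mean, seen in both replicates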
KCNQ2 W236L MoA: potentiates the retigabine-insensitive rat KCNQ2 W236L mutant channel; shares compounds with KCNQ2 pot; CHO KCNQ2-W236L, automated patch clamp current; current increase over 3SD of negative controls (%), stronger effect = higher value, % at 25 µM; hit rate 10% among 940; AID 2558;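 active means current increase at least 3 SD of the untreated controls above them in both duplicate recordings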
Numbers stand for hits; - = inactive; . = not tested or not shown. An excerpt weighted towards active compounds, which were near 1.6% of everything screened.

SMILES | KCNQ2 pot | KCNQ2 inh | Kir21 conf inh | HEK293 ctr | others
Cc1c(N2C(=O)/C(=C\c3ccccc3O)SC2=S)c(=O)n(-c2ccccc2)n1C | 18 | - | - | 343% | CHO-K1 Tl ctr=114;KCNQ1 sel pot=-;KCNQ2 pot conf=40;Kir2-1 sel=-;KCNQ2 W236L MoA=-
COc1cccc(-c2cc(C(=O)NC3CC3)c3ccccc3n2)c1 | . | - | . | .
Cn1c(CNc2nc3ccccc3n2C)nc2ccccc21 | . | - | . | .
O=[N+]([O-])c1cc2cccnc2c2ncccc12 | . | - | . | .
Cc1cc(NC(=O)CN(C)CCOc2ccccc2)ccc1Br | . | - | . | .
COc1ccccc1C1(CC(=O)O)CCOC(C(C)C)C1 (configuration not stated) | . | - | . | .
O=C1NC(=S)SC1=C1CCCCCC1 | 23.1 | - | - | 357.0% | CHO-K1 Tl ctr=39.5;KCNQ1 sel pot=7.2;KCNQ2 pot conf=57.2;Kir2-1 sel=-;KCNQ2 W236L MoA=-
COc1ccc(C(C)C)cc1S(=O)(=O)N1CCN(C)CC1 | 13 | - | - | - | CHO-K1 Tl ctr=48;KCNQ1 sel pot=-;KCNQ2 pot conf=-;Kir2-1 sel=-
O=C(NCc1ccccc1)c1ccc(S(=O)(=O)N2CCCc3ccccc32)cc1 | - | - | . | .
Cc1ccc(C2CCN(C(=O)Nc3ccc(F)cc3)C2)cc1 (configuration not stated) | . | - | . | .
O=C(Cc1ccccc1)Nc1ccccc1N1CCCC1 | 13.1 | - | . | . | CHO-K1 Tl ctr=-;KCNQ1 sel pot=-;KCNQ2 pot conf=54.4;Kir2-1 sel=-;KCNQ2 W236L MoA=-
CCN(CC)S(=O)(=O)c1ccc(N2CCOCC2)c(NC(=O)CC(C)(C)C)c1 | . | - | . | .
Cc1ccc(C(=O)Nc2ccc(C(=O)N/N=C/c3ccccn3)cc2)cc1 | . | - | . | .
COC(=O)c1ccc(NCC(=O)Nc2cc(C)cc(C)c2)cc1 | . | - | . | .
Cc1cccc(-c2cc(C(=O)Nc3ccc4c(c3)OCCO4)c3ccccc3n2)c1 | . | - | . | .
Cc1ccccc1C(=O)N1CCN(C(c2ccccc2)c2ccccc2)CC1 | . | - | . | .
CN(CC(=O)Nc1c(Cl)cccc1Cl)C(=O)c1cc(-c2cccs2)nn1-c1ccccc1 | . | - | . | .
O=C(N/N=C/c1ccc(O)c(Br)c1)c1cc2c(ccc3ccccc32)o1 | . | - | . | .
S=c1[nH]c2cc(-c3ccccc3)ccc2o1 | 18 | - | - | 500% | CHO-K1 Tl ctr=-;KCNQ1 sel pot=-;KCNQ2 pot conf=100;Kir2-1 sel=3.9;KCNQ2 W236L MoA=-
Nc1ccc(C(=O)O)cc1[N+](=O)[O-] | - | - | . | .
CCn1c(CSCc2ccc(F)cc2)nnc1SCC(=O)NCc1ccccc1 | . | - | . | .
CCNC(=O)O/N=C(\C)c1sc(-c2ccccc2)nc1C | - | - | . | .
COc1cc(/C=C/c2ccc3cccc(O)c3n2)c(Br)cc1O | 6.37 | - | - | 71.0% | CHO-K1 Tl ctr=5.7;KCNQ1 sel pot=-;KCNQ2 pot conf=-;Kir2-1 sel=-
O=C(c1ccc2nc(Cc3ccccc3F)oc2c1)N1CCCC1 | - | - | . | .
COc1ccc(-n2ncc3c(Nc4cccc(C)c4)ncnc32)cc1 | . | - | . | .
SMILES | KCNQ2 pot | KCNQ2 inh | Kir21 conf inh | HEK293 ctr | others
O=[N+]([O-])c1ccc(C2CCCC/C2=N/OCc2ccc(F)cc2)c([N+](=O)[O-])c1 (configuration not stated) | . | - | . | .
C=CCCC(=O)N1CCC(n2nccc2NC(=O)c2ccc(OC)cc2)CC1 | . | - | . | .
CC(=O)c1c(N2CCN(Cc3ccccc3)CC2)[nH]c(-c2ccccc2)nc1=S | 6.18 | - | - | 208.0% | CHO-K1 Tl ctr=-;KCNQ1 sel pot=54.1;KCNQ2 pot conf=2.3;Kir2-1 sel=-;KCNQ2 W236L MoA=-
COc1cc(C(=O)NNc2nc3cc4c(cc3s2)OCO4)cc(OC)c1OC | 12 | - | - | - | CHO-K1 Tl ctr=-;KCNQ1 sel pot=-;KCNQ2 pot conf=-;Kir2-1 sel=-
Cc1cnn(C(=S)NCC2CCCO2)c1 (configuration not stated) | . | - | . | .
COc1cc(/C=N/NC(=O)c2cccnc2)cc2c1OCO2 | - | - | . | .
COc1cccc(NC(=O)NC(C)C2CC3CCC2C3)c1 (configuration not stated) | 12 | - | - | - | CHO-K1 Tl ctr=-;KCNQ1 sel pot=-;KCNQ2 pot conf=-;Kir2-1 sel=-;KCNQ2 W236L MoA=-
CCOC(=O)C(=Cc1cc(=O)c(OC)co1)C(=O)OCC | - | - | - | -
Cc1ccc(C(C)C)c(OCC(O)CN(C)Cc2ccccc2)c1 (configuration not stated) | . | - | 20.0% | -
O=S(=O)(c1ccc(Cl)cc1)N1CCN=C1SCc1cccc(Cl)c1 | . | - | . | .
Cc1ccc(-c2cc(C(=O)Nc3cc(C)on3)c3ccccc3n2)cc1 | . | - | . | .
N#Cc1c(C(F)(F)F)cc(-c2ccccc2)nc1SCc1nc(N)nc(N2CCOCC2)n1 | 10 | - | - | - | CHO-K1 Tl ctr=-;KCNQ1 sel pot=-;KCNQ2 pot conf=17;Kir2-1 sel=-;KCNQ2 W236L MoA=-
O=C(Cn1c(=O)c(=O)n(Cc2ccccc2)c2ccc(Cl)cc21)NCC1CCCO1 (configuration not stated) | . | - | . | .
CCN(CC)CCN1C(=O)C(=O)/C(=C(/O)c2ccncc2)C1c1ccccc1 (configuration not stated) | - | - | . | .
COc1cc(/C=C/c2ccc3cccc(O)c3n2)ccc1O | 16.7 | - | - | 141.5% | CHO-K1 Tl ctr=7.5;KCNQ1 sel pot=35.1;KCNQ2 pot conf=12.3;Kir2-1 sel=-;KCNQ2 W236L MoA=-
CC(C)(CO)NCc1c(OCc2ccc(Cl)cc2)ccc2ccccc12 | - | - | . | .
CCCn1c(=N)n(CC(O)COc2ccc(C)cc2)c2ccccc21 (configuration not stated) | - | - | . | .
CC1(C)Cc2cccc(OCC(=O)N3CCN(c4cccc(Cl)c4)CC3)c2O1 | . | - | . | .
Cc1cc(C)c(NC(=O)C2C3/C=C\CCCCC32)c(C)c1 (configuration not stated) | 12 | - | - | - | CHO-K1 Tl ctr=-;KCNQ1 sel pot=-;KCNQ2 pot conf=56;Kir2-1 sel=-;KCNQ2 W236L MoA=-
COc1ccc(/C=C/C(=O)O)cc1COc1cccc(C)c1 | - | - | . | .
CCC(C(=O)OC(C)C(=O)Nc1ccc(Cl)cn1)c1ccccc1 (configuration not stated) | . | - | 57.5% | 68.5%
CCCCC(=O)NC(c1ccccc1)c1ccc2cccnc2c1O (configuration not stated) | . | - | . | .
CCc1ccc(OCC(=O)c2c(O)c3ccccc3oc2=O)cc1 | - | - | . | .
Cc1cccc(NC(=S)NNC(=O)c2ccc3c(c2)OCO3)c1 | - | - | . | .
O=C(Nc1nnc(-c2ccc3c(c2)CCCC3)o1)c1ccc(Cl)cc1Cl | 8.92 | - | - | 255.0% | CHO-K1 Tl ctr=-;KCNQ1 sel pot=69.1;KCNQ2 pot conf=15.3;Kir2-1 sel=-;KCNQ2 W236L MoA=-
O=C(NNc1cc(N2CCOCC2)nc(N2CCOCC2)n1)c1ccc(Cl)c(Cl)c1 | - | - | . | .
N#Cc1cc(-c2ccc(Cl)cc2)cnc1Sc1ccccc1 | . | - | . | .
CC(C)NC(=O)c1cc(-c2ccco2)on1 | - | - | . | .
